Compounds with a hit are over-represented: about 2.4% of the library has one in this group of screens.
M1 PAM parental: nonselective activator or artifact in parental CHO-K1 calcium assay | ATP EC20, Fluo-8 calcium fluorescence; 0% at ATP EC20, 100% at ATP max | activation, % at 3 µM | hit rate 0.02% among 360,000;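 active = activation above the run cutoff, the mean activation of all test compounds plus 3 SD, cut at about 40% in these data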;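 note: peak over basal fluorescence ratio in a 140 s read after ATP addition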
CHO-K1 Ca ag: counter-screen for M1 agonists: effect in parental CHO-K1 cells | Fluo-8 calcium fluorescence; scaled to maximal ATP response, vehicle zero | activation, % at 3 µM | hit rate 0.48% among 360,000; in the data active = activation above about 15%;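 note: untransfected CHO-K1 host cells lacking M1 receptor as counterscreen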
M1 ag: agonists of human M1 muscarinic receptor; P11229; CHO-K1 hM1, Fluo-8 calcium fluorescence, agonist mode; 0% DMSO, 100% acetylcholine EC100; activation, % at 3 µM; hit rate 0.33% among 360,000;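 active = activation above the run's mean compound activation plus 3 SD, cut at about 16% in these data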;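 note: peak over basal fluorescence ratio within a 140 s kinetic read after compound addition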
Target sequence (P11229 whole entry, looked up): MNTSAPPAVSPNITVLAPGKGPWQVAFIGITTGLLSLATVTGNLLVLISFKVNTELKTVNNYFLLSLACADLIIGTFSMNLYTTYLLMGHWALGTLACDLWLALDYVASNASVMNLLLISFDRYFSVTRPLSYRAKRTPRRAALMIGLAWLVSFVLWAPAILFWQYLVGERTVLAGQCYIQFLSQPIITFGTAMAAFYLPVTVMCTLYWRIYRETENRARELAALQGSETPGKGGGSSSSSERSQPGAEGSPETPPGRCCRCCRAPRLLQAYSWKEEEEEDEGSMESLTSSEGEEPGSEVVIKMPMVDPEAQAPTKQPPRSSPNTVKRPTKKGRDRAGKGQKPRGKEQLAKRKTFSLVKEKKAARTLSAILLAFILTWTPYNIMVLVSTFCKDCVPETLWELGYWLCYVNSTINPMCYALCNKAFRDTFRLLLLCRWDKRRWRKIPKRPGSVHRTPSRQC
CHO-K1 Ca antag: nonselective inhibitor or artifact in parental CHO-K1 cells; AID 602250; hit rate 0.6% among 360,000; ATP-induced calcium, Fluo-8 fluorescence; inhibition, % at 3 µM;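 active = inhibition above a per-plate cutoff, the plate's mean sample inhibition plus 3 SD, cut at about 24% in these data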;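 note: 0% = DMSO plus EC80 ATP and 100% = DMSO alone without ATP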
CHRM1 antagonist: antagonists of human M1 muscarinic receptor; P11229; CHO-K1 hM1, Fluo-8 calcium fluorescence, ACh EC80 antagonist; inhibition, % at 3 µM; hit rate 1.3% among 360,000; AID 588852;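 active = percent inhibition above its own plate's cutoff, namely the mean of that plate's compound wells plus 3 SD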;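 note: peak over basal fluorescence ratio during 140 s after agonist addition; 0% = ACh EC80 plus DMSO and 100% = DMSO alone without agonist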
M1 PAM: positive allosteric modulators of human M1 muscarinic receptor | P11229 | AID 588819 | activation, % at 3 µM | hit rate 0.088% among 360,000 | CHO-K1 hM1, Fluo-8 calcium fluorescence, ACh EC20; 0% = ACh EC20, 100% = maximal ACh; in the data active = activation above about 19%, passing the limit was not always enough
* hit, by the source's call.

SMILES	M1 PAM parental	CHO-K1 Ca ag	M1 ag	CHO-K1 Ca antag	CHRM1 antagonist	M1 PAM
Cc1cc(C)nc(NC(=O)c2cc(Br)ccc2Cl)n1	24	2	-5	-18	-8	7
CC(C)(C)c1nc2ccc(NS(=O)(=O)c3ccc(F)c(F)c3F)cc2[nH]1	-7	1	-6	-11	0	-2
CCN(CC)CC#CCC(O)(c1ccccc1)c1ccccc1	5	1	-7	-9	93*	-25
CN1CCC2(CC1)N=C(c1ccc(F)cc1)C(=S)N2C(=O)c1ccccc1	-12	0	-7	10	45*	-26
Fc1ccc(C(CCCn2nnc(-c3cccnc3)n2)c2ccc(F)cc2)cc1	15	3	-2	3	27*	-8
CCCCn1c(N)c(N(CC(C)C)C(=O)CCS(=O)(=O)c2ccc(C)cc2)c(=O)[nH]c1=O	7	0	-2	-11	-7	3
COc1ccc(S(=O)(=O)Nc2cccc3c2O[C@H](CN(C)C(=O)Nc2c(C)noc2C)[C@@H](C)CN([C@H](C)CO)C3=O)cc1	5	1	-2	-13	-13	6
O=C(COc1ccc(Cl)cc1Cl)Nc1ccc(CN2CCCCC2)cc1	11	5	-14	-10	21*	-35
COc1ccc2sc(N(CCN(C)C)C(=O)c3ccc4ccccc4c3)nc2c1	13	0	20*	5	-6	5
Cc1ccc(C(=O)NC(C)c2ccc(S(N)(=O)=O)cc2)s1 (stereo unspecified)	12	0	-1	-8	1	29*
COc1cc(/C=C/C(=O)OC(C)C(=O)Nc2c(C)n(C)n(-c3ccccc3)c2=O)ccc1O (stereo unspecified)	-5	0	-2	5	-7	6
CC(C)N(CC#CCC1(O)c2ccccc2-c2ccccc21)CCO	6	0	-11	-18	4	-5
COc1ccc(C(CNC(=O)c2ccc(Cl)c(S(=O)(=O)N3CCCC3)c2)N2CCCC2)cc1 (stereo unspecified)	7	0	-8	-12	-5	4
CC(=O)c1cccc(OCC(=O)Nc2ccccc2N2CCOCC2)c1	-9	5	4	1	3	3
N#Cc1ccc(-c2nc3ccc(Cl)cn3c2Cc2ccsc2)cc1	-9	0	-2	-6	-18	-3
Cc1c(NC(=O)Nc2ccccc2)c(=O)n(-c2ccccc2)n1C	6	0	-4	-9	15	-6
O=C(Nc1ccccc1)Nc1cccc(C(F)(F)F)c1	-11	11	5	30*	18	-23
O=C(COc1ccc(Cl)cc1)Nc1ccc(C(=O)NCc2cccnc2)cc1	6	6	1	1	8	1
COc1ccc(C(C)=O)cc1COC(=O)CNC(=O)c1ccc(F)cc1	5	2	-5	0	2	-4
COc1ccccc1C(=O)NCC(=O)N1CCN(C/C=C/c2ccccc2)CC1	8	0	22*	-12	-2	1
Cc1c(NC(=O)COC(=O)c2cccc(F)c2)c(=O)n(-c2ccccc2)n1C	-13	0	-6	4	-8	5
Cn1nc(C(C)(C)C)cc1C(=O)NCc1ccc2c(c1)OCO2	-5	13	5	39*	19	-1
O=C(COc1ncnc2ccccc12)N1CCN(S(=O)(=O)c2ccc(Cl)cc2)CC1	0	0	-3	63*	6	6
COc1ccc(C2c3ccc4ccccc4c3Oc3ncn(Cc4ccco4)c(=N)c32)cc1OC (stereo unspecified)	-14	0	-8	26*	9	-12
Cc1cc(N2CCN(C)CC2)ccc1NC(=O)c1cccc(S(=O)(=O)N2CCc3ccccc3C2)c1	0	1	-9	-4	79*	-28
SMILES	M1 PAM parental	CHO-K1 Ca ag	M1 ag	CHO-K1 Ca antag	CHRM1 antagonist	M1 PAM
O=C1/C(=C\c2ccc(O)cc2)SC(=S)N1c1cccnc1	11	17*	17*	7	19	-10
CC(C)(C)n1nnnc1C(c1cccs1)N(Cc1cccnc1)Cc1ccco1 (stereo unspecified)	23	0	-2	-10	98*	-19
Cc1c(C(=O)NCc2ccc3c(c2)OCCO3)sc(=O)n1Cc1ccc(S(=O)(=O)N(C)C)cc1	-5	6	-2	5	21	-17
CC1C(=O)N(Cc2cn(CCC3OCCCO3)nn2)CCS(=O)(=O)N1Cc1ccc(-c2ccc(F)cc2)cc1 (stereo unspecified)	6	5	-3	1	1	-7
O=C(NNC(=O)c1ccco1)c1csc(N2CCOCC2)n1	4	0	-2	-1	-2	2
CCOc1ccc(S(=O)(=O)Nc2ccc(C(=O)NCC(c3ccco3)N(C)C)cc2)cc1 (stereo unspecified)	4	2	-5	-1	32*	-20
COc1ccc(CCN(C)C(=O)COc2ccc(C(=O)c3ccccc3)cc2)cc1OC	-17	1	-1	-1	3	-1
COc1ccccc1NC(=O)N1c2ccc(F)cc2CCC1C (stereo unspecified)	-9	0	-2	24*	17	-4
O=C(O)c1cc(S(=O)(=O)N2CCOCC2)c[nH]1	1	1	-2	2	-4	6
O=C(COc1cccnc1[N+](=O)[O-])Nc1ccc2c(c1)CCC2	-22	1	-4	1	36*	-20
CC(C)OC(=O)c1c2c(n3ccccc13)C(=O)c1ccccc1C2=O	14	18*	12	4	20	-3
CC(C)CCN1CCN(Cc2cccc(-n3cccn3)c2)CC1CCO (stereo unspecified)	-9	0	-7	4	0	-2
Cc1cccc(C)c1NC(=O)CN(Cc1ccccc1)Cc1ccccc1	15	6	18*	-9	-24	2
COC(=O)c1scc(C)c1N1C(=O)c2ccccc2C1=O	-15	0	-2	6	-21	11
N#Cc1cc(C(=O)c2ccccc2O)cn(-c2nccs2)c1=O	-4	72*	45*	25*	31	-24
CCn1c(=O)cc(SCC(=O)Nc2ccc3c(c2)OCO3)c2ccccc21	11	2	-6	-15	-5	7
CC(C)CCNC(=S)Nc1ccc(Br)cc1	-5	11	-4	12	17	-11
C#CC[N+]1(CC#Cc2ccccc2)CCCCC1	18	1	-8	-19	-4	0
Fc1ccc(-c2cnc3n2CCCCC3)cc1	-11	1	-8	14	39*	-19
O=C(CN1C(=O)S/C(=C\C=C\c2ccccc2)C1=O)Nc1ccccc1C(=O)O	17	1	-4	-6	-17	10
CC(C)(C)n1nnnc1C(c1cccs1)N(Cc1ccccc1)Cc1ccco1 (stereo unspecified)	6	0	-4	-9	-1	-2

From PubChem BioAssay
